KAT2A inh – inhibitors of human GCN5L2 histone acetyltransferase; Q92830; GCN5L2 HAT assay, ThioGlo1 CoA-SH fluorescence; Potency, µM (highest dose often 58.9 µM), without a hit: top-dose activity change, negative = inhibition, hits mostly inhibitors; 390,000 tested, 0.21% active; AID 504327
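ThioGlo1-coupled HAT assay: 20nM GCN5L2, 70uM acetyl-CoA, 75uM H3(1-25) peptide, pH 7.5. Fluorescence read at 340/540nm at start and after 20 min at room temperature.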
TDP1 block – TDP1 (human) enzyme inhibition; Q9NUW8; recombinant TDP1, AlphaScreen DNA substrate cleavage; Potency, µM (titrated, usually from 130 µM), inactives show top-dose activity change, negative = inhibition, usual class: inhibitors; 350,000 tested, 0.28% active; AID 485290; also: nearly all actives have a fitted effect of over 40% in size
Target sequence (Q9NUW8 whole entry, looked up): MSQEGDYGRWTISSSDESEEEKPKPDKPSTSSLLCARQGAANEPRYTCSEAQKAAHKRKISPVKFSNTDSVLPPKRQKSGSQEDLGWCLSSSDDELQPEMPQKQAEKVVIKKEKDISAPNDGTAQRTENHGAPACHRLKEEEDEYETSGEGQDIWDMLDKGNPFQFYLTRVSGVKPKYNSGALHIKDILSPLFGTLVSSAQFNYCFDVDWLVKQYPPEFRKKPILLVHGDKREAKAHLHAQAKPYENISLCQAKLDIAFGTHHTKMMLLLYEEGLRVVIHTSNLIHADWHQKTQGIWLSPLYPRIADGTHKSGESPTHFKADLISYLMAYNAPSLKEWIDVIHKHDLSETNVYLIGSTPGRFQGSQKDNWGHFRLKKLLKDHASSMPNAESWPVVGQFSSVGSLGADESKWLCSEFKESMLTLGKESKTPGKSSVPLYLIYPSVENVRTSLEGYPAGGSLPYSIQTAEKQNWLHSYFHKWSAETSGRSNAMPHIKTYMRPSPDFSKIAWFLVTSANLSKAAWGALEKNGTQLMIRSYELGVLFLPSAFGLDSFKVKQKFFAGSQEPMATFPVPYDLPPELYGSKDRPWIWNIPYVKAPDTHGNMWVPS
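Recombinant E. coli-expressed Tdp1 (1 nM) preincubated with compound 15 min at RT, then 5'-biotin/3'-phosphotyrosine-FITC DNA substrate (15 nM) added for 5 min. AlphaScreen beads (10 ug/ml) added, 10 min RT; tyrosine-FITC cleavage read as signal loss.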
PLK1 PBD inh – blocks phosphopeptide binding to human PLK1 polo-box domain | P53350 | Plk1 PBD binding of FITC phosphopeptide, fluorescence polarization | Potency, µM, without a hit: max response, negative = inhibition, actives largely listed as inhibitors | 360,000 tested, 2.8% active; also: series mostly up to about 57 µM; nearly all actives have a fitted effect of over 65% in size
VDR inh – blocks the human vitamin D receptor; 400,000 tested, 0.93% active; Potency, µM, for inactives: max response, negative = inhibition, actives largely listed as inhibitors; AID 504847; VDR-SRC2-3 peptide fluorescence polarization, 2 h; P11473
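Inhibition of the VDR/SRC2-3 peptide interaction is quantified by fluorescence polarization. Compounds (23 nl, pintool) incubate with the reagents for 2 hours at ambient room temperature.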
DT40 TDP1 no CPT – qHTS for Inhibitors of human tyrosyl-DNA phosphodiesterase 1 (TDP1): qHTS in cells in absence of CPT. DT40 Tdp1-/- hTDP1 cells, no CPT, ATP luminescence, 48 h. Potency, µM (titrated, usually from 46.2 µM), without a hit: at the top dose activity change, negative = growth inhibition, most hits filed as inhibitors. 420,000 tested, 15% active; also: nearly all actives have a fitted effect of over 55% in size
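Seeded 400 DT40-hTDP1 cells/well (vehicle DMSO, no 20 nM CPT); pinned compounds; ≥48 hr at 37 °C; CellTiter-Glo luminescence as viability measure.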
TDP1 cell CPT – growth inhibition of DT40 Tdp1-/-;hTDP1 cells with camptothecin (screen for TDP1 inhibitors). chicken DT40 Tdp1-/-;hTDP1 cells + 20 nM CPT, ATP luminescence, 48 h. 420,000 tested, 12% active. Potency, µM (highest dose often 46.2 µM), for the others: at the highest dose activity change, negative = growth inhibition, actives largely listed as inhibitors; also: nearly all actives have a fitted effect of over 55% in size
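Chicken DT40 Tdp1-/- cells complemented with human TDP1, 400 cells/well, exposed to compounds plus 20 nM camptothecin for at least 48 h at 37 C; viability read as ATP content by CellTiter-Glo luminescence.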
Starred values were filed as active, the others as inactive; ? = inconclusive; / = no result given; [ ] = dose if it differs, or a comment. In the library only some 18% were active in any assay of this set; here they are far more common. Calls follow the shape of the dose curve; as a rule, active = well fitted curve in the direction sought with a large enough effect; inconclusive = small, poorly fitted or top-dose-only effect, or another doubt; inactive = no such curve, though single readings can be large; an effect the other way counts as inactive or inconclusive. % is scaled to controls: 0 for no effect and ±100 for the full control effect; potency is read from the fitted curve at half-maximal effect.

SMILES | KAT2A inh | TDP1 block | PLK1 PBD inh | VDR inh | DT40 TDP1 no CPT | TDP1 cell CPT
COCCn1c(C)cc(C2=NNC(=Nc3ccccc3)SC2)c1C | -0.6% | 7.1% | -15.2% | 8.4% | 15.8µM* | 22.4µM*
Cc1cccc(C(=O)NCc2nc(-c3cccc(NC(=O)C4CCCN(C)C4)c3)oc2C)n1 (stereo not given) | / | / | / | / | ? | 8.5%[9.04 µM]
O=C(NCCc1ccco1)C(=O)NCC1OCCCN1S(=O)(=O)c1ccccc1 (stereo not given) | -12.3% | 3.7% | -9.8% | -9.6% | -16.3% | -22.0%
CCC1CC=CC2C1C(=O)N(Cc1ccccc1)C2c1cc(C)ccc1F (stereo not given) | / | -1.5% | / | ? | / | /
O=C(NC(=O)N1CCN(c2ccc(F)cc2)CC1)c1ccccc1 | -6.2% | 5.9% | -8.7% | 2.8% | -4.2% | -7.5%
COc1ccc(-c2csc3ncnc(N4CCN(S(=O)(=O)c5ccc(C)cc5)CC4)c23)cc1 | -25.6% | 0.5% | 6.7% | 15.3% | 14.6µM* | ?
CCCCCCSc1cc(-c2nc3ccc(Cl)cn3c2NCCCC)ccc1OC | -13.5% | -0.8% | 5.1% | -12.1% | ? | ?
CCOC(=O)c1cnc2ccccc2c1Nc1cccc(OC)c1 | -12.6% | 0.0% | / | -4.5% | 16.4µM* | ?
COCC(C)n1c(SCC(=O)Nc2nccs2)nc2ccccc2c1=O (stereo not given) | -2.3% | 1.8% | -6.4% | -0.4% | -27.3% | -17.6%
CCOC(=O)COc1cc(C)c(Cl)cc1C(=O)c1ccn2nc(-c3ccc(OC)cc3)cc2n1 | 2.5% | 5.8% | / | 13.1% | 13µM* | ?
O=[N+]([O-])c1ccc(N2CCCC2)c([N+](=O)[O-])c1 | / | / | 8.5% | / | -6.5% | 9.8%
CCC(=O)Nc1nc(=S)ss1 | -19.6% | ? | 21.2µM* | 44.7µM* | ? | ?
COc1ccccc1-c1noc(CCC(=O)Nc2cc(C(F)(F)F)ccc2Cl)n1 | 2.8% | 9.5% | -1.6% | -8.8% | ? | -20.7%
CC(C)(C)c1ccc(C(=O)N/N=C/c2ccccn2)cc1 | -6.9% | / | 4.0% | 12.2% | 5.8µM* | 9.2µM*
COc1ccc(NC(=O)c2ccc(-c3ccc(C)c4ccccc34)o2)cc1 | -5.0% | -1.3% | -11.2% | -0.2% | -1.6% | ?
COc1cc(CNc2ccc(N3CCCC3)cc2)ccc1OCc1ccccc1 | 40.4% | 4.1% | -18.0% | 35.5µM* | 2.06µM* | 1.64µM*
Oc1ccccc1-c1nnc2n1CCCCC2 | 27.3% | / | -0.2% | 12.3% | -15.0% | 12.3%
CN(Cc1ccccc1)c1nc(-c2cccc([N+](=O)[O-])c2)nc2ccccc12 | 35.4% | 4.2% | 26.7µM* | ? | 18.4µM* | 18.4µM*
COc1ccccc1NC(=O)c1ccc(NC(=O)CSc2nc(N)cc(=O)[nH]2)cc1 | -5.5% | -3.1% | -10.8% | 6.0% | 19.5% | -1.1%
COc1ccc(-n2nnnc2CNC(=O)c2c(-c3ccccc3Cl)noc2C)cc1 | / | / | -7.3% | / | -0.3% | -10.3%
O=C(O)CCN1C(=O)CC(N2C(=O)/C(=C/c3ccc(Cl)cc3)SC2=S)C1=O (stereo not given) | ? | 4.2% | 23.8µM* | -22.5% | -0.2% | -26.5%
COc1cc2c(cc1OC)C1N(CC2)C(=O)CCC12C(=O)CCCC2=O (stereo not given) | / | 8.7% | / | 70.8µM* | -3.6%[9.04 µM] | 9.8%[9.04 µM]
Cc1[nH]n(C2=NCCS2)c(=O)c1N=Nc1cccc(C(F)(F)F)c1 | -9.2% | 6.0% | -15.0% | -0.9% | 2.59µM* | 3.66µM*
CO[C@H]1[C@H](NC(=O)c2ccncc2)c2ccccc2C12CCN(C(=O)c1ccoc1)CC2 | / | / | / | / | 3.5% | 17.3%[9.04 µM]
CCCN1C(C(=O)c2ccccc2)=C(OC(=O)COc2ccc(C)cc2)c2ccccc2S1(=O)=O | -7.5% | 6.1% | / | 6.0% | 5.17µM* | 4.11µM*
SMILES | KAT2A inh | TDP1 block | PLK1 PBD inh | VDR inh | DT40 TDP1 no CPT | TDP1 cell CPT
O=C(C[C@H]1C/C=C\C[C@H](NC(=O)OCC2c3ccccc3-c3ccccc32)C(=O)O[C@H](c2ccccc2)CNC1=O)N[C@H](CO)Cc1ccccc1 | -4.9% | -2.4% | -7.7% | 2.9% | 3.66µM* | 3.26µM*
COCCOC(=O)C(C#N)c1nc2ccccc2nc1N1CCN(Cc2ccccc2)CC1 (stereo not given) | -10.3% | 7.1% | -11.4% | -22.1% | 16.4µM* | 23.1µM*
COc1ccc(Oc2ccccc2/C=C/C(=O)O)cc1 | 1.1% | 1.1% | -8.8% | -3.3% | -12.2% | 4.9%
CCc1nc(SCC(=O)Nc2ccc([N+](=O)[O-])cc2)n[nH]1 | ? | 2.9%[56.1 µM] | -6.7% | -10.8% | 21.0% | -9.4%
C[C@@H]1CN([C@H](C)CO)C(=O)CCCn2nncc2CO[C@H]1CN(C)S(=O)(=O)c1cccc(C#N)c1 | / | / | -11.9% | / | -17.1% | -5.6%
CN1C(=O)C2(c3ccccc31)N(c1ccc(Br)cc1)C(=O)CS2(=O)=O (stereo not given) | -14.1% | -4.2% | / | 19.8% | -3.7% | -8.5%
Cc1ccc(S(=O)(=O)NCC(=O)N2CCN(S(=O)(=O)c3ccc(Cl)cc3)CC2)cc1C | -4.2% | -0.6%[0.505 µM] | -1.5% | -15.3% | -29.9% | 11.1%
CC(=O)c1sc(NC(=O)CCS(=O)(=O)c2ccc(F)cc2)nc1C | / | / | -15.1% | / | 2.91µM* | 2.59µM*
Cc1nc2ccc(NC(=O)c3cccs3)cc2c(=O)n1Cc1ccc(Cl)cc1 | -9.6% | 0.0% | 7.9% | 6.6% | ? | 18.4µM*
CC(NC(=O)c1ccc(Br)cc1)c1ccc2c(c1)CCCC2 (stereo not given) | -1.7% | 5.5% | -0.9% | -1.4% | ? | ?
CCOc1ccccc1C(=O)OC(C)C(=O)Nc1ccc(S(=O)(=O)N2CCCC2)cc1 (stereo not given) | -4.2% | 0.4% | -1.4% | -11.5% | ? | -22.7%
CC1=C(C(=O)N2CCOCC2)CC(CC(=O)NCc2cccc3ccccc23)C(=O)N1Cc1ccccc1 (stereo not given) | / | / | -4.1% | / | ? | ?
Cc1ccc(Nc2c(-c3c[nH]c4ccccc34)nc3ccccn23)cc1 | 3.6% | 14.7% | / | -4.2% | 20.6µM* | 13µM*
Cc1sc(-c2ccncc2)nc1OC(=O)c1ccccc1 | -11.0% | 7.6% | -6.5% | 0.9% | -22.8% | -25.5%
O=C(Nc1nnc([C@@H]2C[C@H](O)[C@@H](CO)O2)s1)Nc1ccccc1C(F)(F)F | / | / | -6.2% | / | -14.7% | -7.5%
c1ccc(CN2CCN(c3nc(-c4ccccn4)nc4ccccc34)CC2)cc1 | -2.3% | 12.9% | -6.4% | -8.3% | 2.3% | -4.9%
O=C(Cn1c(=O)n(-c2ccccc2)c(=O)c2ccc(C(=O)NCc3ccc4c(c3)OCO4)cc21)Nc1ccc(Br)cc1F | -1.2% | -4.7% | / | 4.1% | 14.6µM* | ?
Cc1onc(-c2ccccc2Cl)c1C(=O)OCC(=O)Nc1cccc(S(=O)(=O)N(C)C)c1 | -10.8% | 8.9% | -6.9% | -8.6% | 16.4µM* | ?
CCn1cc(C(=O)NCc2cccnc2)c(=O)c2cc(F)c(N3CCN(C(=O)c4ccco4)CC3)cc21 | -1.5% | 7.1% | -4.6% | -0.3% | 20.6µM* | 20.6µM*

Screens deposited in PubChem BioAssay by National Center for Advancing Translational Sciences (NCATS).
